# Records with an inconclusive call do not appear. Unmarked numbers belong to inactive results. Calls of active or inactive are those of the source. The call rests on the fitted dose curve; in most records, active means well fitted cell-killing curve with a large enough effect in the repeat runs; inconclusive means weak or mixed curves, or effect the other way; inactive means flat fitted curve, though single readings scatter.
# Assay: qHTS assay to identify small molecule agonists of the androgen receptor (AR) signaling pathway in the presence of an antagonist - cell viability counter screen (AID 1259379); further: nearly all actives have a fitted effect of over 25% in size;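 on activity change, negative = cytotoxicity: MDA-kb2 human breast cancer cells carrying an MMTV luciferase reporter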
# Settings: MDA-kb2 viability, CellTiter-Fluor, 16 h; series mostly up to 92.4 µM; activity change, negative = cytotoxicity: at the top concentration
# Summary of the method: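 MDA-kb2 human breast carcinoma cells (stable MMTV-luciferase, AR/GR responsive) were seeded 3,000 cells/well, pre-incubated 5 hr at 37C without CO2, then given 3.0uM nilutamide and compounds at 15 concentrations for 16 hr. Viability was read by CellTiter-Fluor fluorescence.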
# On the % scale 0 is the no-effect control and ±100 the full control effect; potency means the concentration at half of the fitted maximal effect.
Compound,"activity change, negative = cytotoxicity",Potency
CC/C=C(\C)C=O,3.11%,
O=C(O)CN(CCCN(CC(=O)O)CC(=O)O)CC(=O)O,-2.17% [at 19 µM],
CSc1ccc(O)cc1C,4.07%,
O=C(NCc1ncc(C(F)(F)F)cc1Cl)c1c(Cl)cccc1Cl,,17.2 µM (active)
O=c1cc[nH]cc1,0.959%,
CN1CCN(CCCN2c3ccccc3Sc3ccc(Cl)cc32)CC1,-1.35% [at 42.5 µM],
CCOc1nc(F)cc2nc(S(=O)(=O)Nc3c(Cl)cccc3C(=O)OC)nn12,-3.28%,
Cn1ccnc1,-0.858%,
CCCCCCCCCCCCS(=O)(=O)Cl,2.74% [at 19 µM],
CCN(CCC#N)c1ccc(N=Nc2ccc([N+](=O)[O-])cc2)cc1,-10.8%,
CC(C)C(=O)C(C)C,1.14%,
CCN(CC)c1ccc2c(c1)Oc1cc(N(CC)CC)ccc1C21OC(=O)c2ccccc21,,7.5 µM (active)
Cc1cc(Br)ccc1NC(=O)CCl,,54.5 µM (active)
N#Cc1nc(Cl)c(Cl)c(Cl)c1Cl,,24.3 µM (active)
[Cl][Eu]([Cl])[Cl],-3.22%,
COc1cc(/C=C/C(=O)CC(=O)/C=C/c2ccc(O)c(OC)c2)ccc1O,,54.8 µM (active)
N#CCCOCCC#N,-2.51%,
Oc1cccc2c(O)cccc12,-2.97%,
Nc1ccc(F)c([N+](=O)[O-])c1,-4%,
CC(=O)CC(N)=O,0.0919%,
Oc1ccc(C2(c3ccc(O)c(C4CCCCC4)c3)CCCCC2)cc1C1CCCCC1,,43.3 µM (active)
CCSCC,1.17%,
C=CC(=O)OCCOC1C2CCC1C1CC=CC12 (stereo not drawn),-6.73% [at 19 µM],

# — PubChem BioAssay (Tox21)
